Assay results: article PMC5540273 (PLoS ONE, 2017)

Tests used:
Details in all cases: concentration: 1 μM, replicates: in singlicate; n = 1
[1] = system: MAP4K3
[2] = system: MAP4K4
[3] = system: MAP4K5
[4] = system: MAPKAPK2
[5] = system: MAPKAPK5
[6] = system: MARK1
[7] = system: MARK2
[8] = system: MARK3
[9] = system: MARK4
[10] = system: MAST1
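Also: KINOMEscan kinase panel screen.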

Row | Structure (SMILES) | %Inh [1] [%] | %Inh [2] [%] | %Inh [3] [%] | %Inh [4] [%] | %Inh [5] [%] | %Inh [6] [%] | %Inh [7] [%] | %Inh [8] [%] | %Inh [9] [%] | %Inh [10] [%]
1 | O=C(NCCNc1ccnc(Nc2ccc(F)cc2)n1)Nc1ccccc1F [GSK1379880] | 0 | 0 | 0 | 12 | 0 | 0 | 0 | 0 | 0 | 0
2 | Cc1cccc(-c2nc(Nc3ccc4ncsc4c3)c3ccccc3n2)n1 [GW867588] | 9 | 3 | 4 | 0 | 0 | 6 | 0 | 0 | 9 | 21
3 | NS(=O)(=O)c1cccc(-c2ccc3nccc(-c4cccc(S(N)(=O)=O)c4)c3c2)c1 [GW867253] | 0 | 0 | 0 | 0 | 0 | 7 | 0 | 0 | 25 | 47
4 | CCc1nc(-c2cccc(C)c2)c(-c2ccnc(NCc3ccccc3)c2)s1 | 0 | 12 | 0 | 0 | 0 | 0 | 1 | 0 | 0 | 0
